Experimental data published in PubChem BioAssay (Tox21).
“And” between values parts separate entries of the source, which are not always exact repeats. Identical values can stand only once. Inconclusive results are not listed. Entries that show only a call come without a potency. Where a structure was tested more than once in an assay, its records may differ in their call. The source made the active and inactive calls. Unless noted, calls come from the whole dose curve; as a rule, active = well fitted curve in the direction sought with a large enough effect in the repeat runs; inconclusive = weak or mixed curves; inactive = no such curve, though single readings can be large; an effect the other way counts as inactive or inconclusive.

Assays:
[1] = target: Acetylcholinesterase (Homo sapiens) (UniProt P22303); assay: Acetylcholinesterase (AChE) small molecule antagonists: enzyme-based qHTS assay (AID 1347397; calls by dose curve; note: nearly all actives have a fitted effect of over 55% in size); details: Potency: AChE enzyme activity inhibition
Chain of Acetylcholinesterase (Homo sapiens) (P22303 whole entry, looked up): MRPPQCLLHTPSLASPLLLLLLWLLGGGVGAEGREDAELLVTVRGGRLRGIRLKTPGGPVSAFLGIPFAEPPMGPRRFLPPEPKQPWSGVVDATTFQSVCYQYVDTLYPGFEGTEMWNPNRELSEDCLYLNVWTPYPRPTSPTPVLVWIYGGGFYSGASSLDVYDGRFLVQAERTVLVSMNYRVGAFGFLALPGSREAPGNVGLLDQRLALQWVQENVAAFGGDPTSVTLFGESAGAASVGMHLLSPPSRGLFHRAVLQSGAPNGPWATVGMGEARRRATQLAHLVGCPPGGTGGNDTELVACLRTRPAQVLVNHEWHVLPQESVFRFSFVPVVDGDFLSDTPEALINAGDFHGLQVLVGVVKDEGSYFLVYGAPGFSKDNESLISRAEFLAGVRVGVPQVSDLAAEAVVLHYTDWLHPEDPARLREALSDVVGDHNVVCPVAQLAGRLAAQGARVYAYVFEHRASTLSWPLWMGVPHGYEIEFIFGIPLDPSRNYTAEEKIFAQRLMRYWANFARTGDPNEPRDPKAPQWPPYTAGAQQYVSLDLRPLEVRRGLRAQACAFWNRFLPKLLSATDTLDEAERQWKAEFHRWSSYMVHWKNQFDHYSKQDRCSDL
Method in brief: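 rhAChE 50 mU/mL (dispensed) + cpd or DMSO, 30 min RT; add DTNB/acetylthiocholine cocktail, 10 min RT; colorimetric thiocholine readout. qHTS, 1536-well format.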

[2] = target: Acetylcholinesterase (Homo sapiens) (UniProt P22303); assay: Acetylcholinesterase (AChE) small molecule antagonists: enzyme-based qHTS assay with human liver microsomes (AID 1347399; calls by dose curve; note: nearly all actives have a fitted effect of over 60% in size); details: Potency: qHTS inhibition
Method in brief: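 Recombinant human AChE (50 mU/mL in the enzyme mix) and human liver microsomes (0.25 mg/mL final) were preincubated with compound and NADPH (0.25 mg/mL final) for 30 min at 37 C. Acetylthiocholine/DTNB was then added; thiocholine was read colorimetrically after 10 min at room temperature.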

[3] = target: Cytochrome P450 2D6 (Homo sapiens) (UniProt P10635); assay: Cytochrome P450 Family 2 Subfamily D Member 6 (CYP2D6) small molecule antagonists: luciferase reporter qHTS assay (AID 1671196); note: nearly all actives have a fitted effect of over 50% in size
Chain of Cytochrome P450 2D6 (Homo sapiens) (P10635 whole entry, looked up): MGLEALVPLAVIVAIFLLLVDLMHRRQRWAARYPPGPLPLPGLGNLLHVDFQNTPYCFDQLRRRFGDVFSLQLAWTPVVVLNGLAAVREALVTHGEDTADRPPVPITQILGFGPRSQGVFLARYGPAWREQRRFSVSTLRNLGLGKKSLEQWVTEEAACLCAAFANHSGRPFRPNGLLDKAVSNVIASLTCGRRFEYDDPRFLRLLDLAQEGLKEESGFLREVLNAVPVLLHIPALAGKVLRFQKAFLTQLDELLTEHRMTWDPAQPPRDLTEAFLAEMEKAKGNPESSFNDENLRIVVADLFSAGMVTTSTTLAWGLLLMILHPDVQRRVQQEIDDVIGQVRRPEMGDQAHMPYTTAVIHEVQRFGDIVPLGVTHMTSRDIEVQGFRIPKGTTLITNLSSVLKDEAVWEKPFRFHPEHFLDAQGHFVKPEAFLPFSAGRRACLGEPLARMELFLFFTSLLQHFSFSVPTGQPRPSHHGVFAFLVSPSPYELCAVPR
Method in brief: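 Cell-free P450-Glo system: CYP2D6 with proluciferin substrate was pre-incubated with compound for 10 min, then reacted with NADPH regeneration for 1 h at room temperature. Luciferin product was detected after 20 min, and data were reported as relative luminescence units.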

[4] = target: Cytochrome P450 2C19 (Homo sapiens) (UniProt P33261); assay: Cytochrome P450 Family 2 Subfamily C Member 19 (CYP2C19) small molecule antagonists: luciferase reporter qHTS assay (AID 1671197); note: nearly all actives have a fitted effect of over 65% in size
Chain of Cytochrome P450 2C19 (Homo sapiens) (P33261 whole entry, looked up): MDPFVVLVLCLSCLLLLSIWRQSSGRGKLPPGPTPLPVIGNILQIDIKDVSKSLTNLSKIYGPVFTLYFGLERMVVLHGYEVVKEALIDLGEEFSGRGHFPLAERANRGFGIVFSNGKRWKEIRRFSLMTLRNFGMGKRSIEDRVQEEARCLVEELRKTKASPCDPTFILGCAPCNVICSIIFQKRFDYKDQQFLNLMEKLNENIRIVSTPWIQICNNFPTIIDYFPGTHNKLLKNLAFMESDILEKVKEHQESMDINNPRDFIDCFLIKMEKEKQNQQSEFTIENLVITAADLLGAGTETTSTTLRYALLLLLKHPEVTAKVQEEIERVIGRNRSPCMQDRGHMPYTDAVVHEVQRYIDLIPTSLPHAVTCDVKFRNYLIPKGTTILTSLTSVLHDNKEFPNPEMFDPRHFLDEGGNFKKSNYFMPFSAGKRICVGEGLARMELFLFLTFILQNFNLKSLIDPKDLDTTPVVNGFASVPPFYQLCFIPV
Method in brief: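 Quantitative high-throughput screen of the Tox21 library using CYP2C19 with proluciferin substrate. Reaction: NADPH regeneration, 37C, 1 h, after 10 min compound preincubation at room temperature. Readout: luminescence.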

[5] = target: Cytochrome P450 2C9 (Homo sapiens) (UniProt P11712); assay: Cytochrome P450 Family 2 Subfamily C Member 9 (CYP2C9) small molecule antagonists: luciferase reporter qHTS assay (AID 1671198); note: nearly all actives have a fitted effect of over 50% in size
Chain of Cytochrome P450 2C9 (Homo sapiens) (P11712 whole entry, looked up): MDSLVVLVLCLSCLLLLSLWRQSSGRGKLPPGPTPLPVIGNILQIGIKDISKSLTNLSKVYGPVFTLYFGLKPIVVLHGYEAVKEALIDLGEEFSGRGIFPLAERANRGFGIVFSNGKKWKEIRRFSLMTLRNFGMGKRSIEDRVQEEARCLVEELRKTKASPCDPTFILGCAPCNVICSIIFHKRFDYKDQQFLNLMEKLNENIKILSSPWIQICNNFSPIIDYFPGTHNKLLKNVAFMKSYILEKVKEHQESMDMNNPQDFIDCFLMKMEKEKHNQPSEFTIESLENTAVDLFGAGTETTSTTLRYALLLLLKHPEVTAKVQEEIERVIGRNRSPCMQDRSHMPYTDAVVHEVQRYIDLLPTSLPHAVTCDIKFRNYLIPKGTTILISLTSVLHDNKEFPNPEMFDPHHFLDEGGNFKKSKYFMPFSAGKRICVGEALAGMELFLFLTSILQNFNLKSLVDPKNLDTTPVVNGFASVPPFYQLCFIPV
Method in brief: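 Enzyme-substrate mix preincubated with compound 10 min at room temperature; reaction started with NADPH regeneration solution, 1 h 37C. Luminescent luciferin product read after 20 min detection reagent.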

[6] = target: Cytochrome P450 1A2 (Homo sapiens) (UniProt P05177); assay: Cytochrome P450 Family 1 Subfamily A Member 2 (CYP1A2) small molecule antagonists: luciferase reporter qHTS assay (AID 1671199); note: nearly all actives have a fitted effect of over 50% in size
Chain of Cytochrome P450 1A2 (Homo sapiens) (P05177 whole entry, looked up): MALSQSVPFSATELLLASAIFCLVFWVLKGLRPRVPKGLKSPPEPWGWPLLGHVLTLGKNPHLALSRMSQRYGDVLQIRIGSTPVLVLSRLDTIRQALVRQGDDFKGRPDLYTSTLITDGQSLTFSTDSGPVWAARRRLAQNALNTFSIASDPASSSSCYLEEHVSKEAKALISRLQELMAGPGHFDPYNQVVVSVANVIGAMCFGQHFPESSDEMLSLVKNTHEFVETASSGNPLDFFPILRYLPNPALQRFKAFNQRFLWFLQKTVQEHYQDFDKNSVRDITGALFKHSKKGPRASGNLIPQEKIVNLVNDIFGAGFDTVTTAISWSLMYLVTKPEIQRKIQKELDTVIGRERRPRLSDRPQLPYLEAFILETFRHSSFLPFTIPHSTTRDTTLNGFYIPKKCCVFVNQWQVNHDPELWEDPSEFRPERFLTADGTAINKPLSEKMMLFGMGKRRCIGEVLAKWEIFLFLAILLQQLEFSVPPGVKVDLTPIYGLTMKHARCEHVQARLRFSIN
Method in brief: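 P450-Glo CYP1A2 enzyme–proluciferin substrate mix with compound 10 min at room temperature, then NADPH regeneration 1 h at room temperature. Luciferin detection reagent added, luminescence read after 20 min; furafylline positive control.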

[7] = target: Voltage-gated inwardly rectifying potassium channel KCNH2 (Homo sapiens) (UniProt Q12809); assay: Human Ether-a-go-go-Related Gene (hERG) channel small molecule antagonists: fluorescence cell-based qHTS assay (AID 1671200); note: nearly all actives have a fitted effect of over 50% in size
Chain of Voltage-gated inwardly rectifying potassium channel KCNH2 (Homo sapiens) (Q12809 whole entry, looked up): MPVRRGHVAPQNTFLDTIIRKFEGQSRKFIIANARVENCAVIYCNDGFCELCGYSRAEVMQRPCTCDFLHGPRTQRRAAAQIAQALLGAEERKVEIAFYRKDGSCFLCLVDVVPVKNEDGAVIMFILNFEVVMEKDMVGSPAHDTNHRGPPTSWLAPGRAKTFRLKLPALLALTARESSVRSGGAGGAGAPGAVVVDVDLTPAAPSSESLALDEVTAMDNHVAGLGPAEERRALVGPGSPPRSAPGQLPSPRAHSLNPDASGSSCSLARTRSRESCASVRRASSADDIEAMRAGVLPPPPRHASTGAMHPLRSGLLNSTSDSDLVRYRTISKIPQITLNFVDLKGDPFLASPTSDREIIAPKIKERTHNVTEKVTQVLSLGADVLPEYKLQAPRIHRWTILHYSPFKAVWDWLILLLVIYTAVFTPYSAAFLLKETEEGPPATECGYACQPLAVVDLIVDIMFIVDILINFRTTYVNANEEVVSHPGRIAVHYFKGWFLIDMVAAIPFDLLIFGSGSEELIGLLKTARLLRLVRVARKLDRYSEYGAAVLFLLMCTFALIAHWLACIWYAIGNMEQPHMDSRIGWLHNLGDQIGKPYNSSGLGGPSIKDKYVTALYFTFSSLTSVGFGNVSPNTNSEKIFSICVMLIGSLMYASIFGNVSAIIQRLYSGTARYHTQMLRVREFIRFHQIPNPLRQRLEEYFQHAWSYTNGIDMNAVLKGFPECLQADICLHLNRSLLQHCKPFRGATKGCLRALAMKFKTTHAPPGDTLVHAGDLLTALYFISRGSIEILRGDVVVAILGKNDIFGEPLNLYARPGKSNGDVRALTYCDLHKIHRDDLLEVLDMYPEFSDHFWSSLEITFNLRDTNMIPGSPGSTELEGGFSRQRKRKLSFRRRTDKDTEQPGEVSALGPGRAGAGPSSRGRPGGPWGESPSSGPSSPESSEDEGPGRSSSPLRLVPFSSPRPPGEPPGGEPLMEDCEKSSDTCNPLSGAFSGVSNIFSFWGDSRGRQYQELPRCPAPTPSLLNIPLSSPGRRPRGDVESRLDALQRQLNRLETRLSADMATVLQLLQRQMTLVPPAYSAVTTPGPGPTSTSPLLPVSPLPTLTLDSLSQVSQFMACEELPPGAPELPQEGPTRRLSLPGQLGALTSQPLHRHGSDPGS
Method in brief: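 U2OS cells expressing the channel were plated at 1000 cells/well, incubated overnight at 37 C, then loaded with FluxOR II thallium-sensitive dye for 1 h at room temperature in the dark, with a further 10 min at room temperature before stimulation.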

[8] = target: Cytochrome P450 3A4 (Homo sapiens) (UniProt P08684); assay: Cytochrome P450 Family 3 Subfamily A Member 4 (CYP3A4) small molecule antagonists: luciferase reporter qHTS assay (AID 1671201); note: nearly all actives have a fitted effect of over 50% in size
Chain of Cytochrome P450 3A4 (Homo sapiens) (P08684 whole entry, looked up): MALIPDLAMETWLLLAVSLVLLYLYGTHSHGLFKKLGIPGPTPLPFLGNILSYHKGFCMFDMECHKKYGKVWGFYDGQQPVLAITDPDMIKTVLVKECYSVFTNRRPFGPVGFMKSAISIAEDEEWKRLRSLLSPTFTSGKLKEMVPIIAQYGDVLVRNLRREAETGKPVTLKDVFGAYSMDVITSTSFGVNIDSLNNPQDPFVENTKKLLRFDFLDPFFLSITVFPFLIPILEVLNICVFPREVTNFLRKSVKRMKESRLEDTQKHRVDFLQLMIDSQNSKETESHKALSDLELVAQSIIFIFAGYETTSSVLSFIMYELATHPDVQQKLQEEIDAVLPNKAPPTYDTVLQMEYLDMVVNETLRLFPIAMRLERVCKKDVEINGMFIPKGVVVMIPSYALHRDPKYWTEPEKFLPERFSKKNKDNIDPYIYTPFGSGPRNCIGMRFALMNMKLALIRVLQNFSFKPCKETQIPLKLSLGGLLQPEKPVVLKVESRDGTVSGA
Method in brief: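 P450-Glo CYP3A4 system with proluciferin substrate; compounds preincubated 10 min RT with enzyme-substrate mix, then NADPH regeneration added for 1 h RT. Detection reagent 20 min, luminescence read as relative luminescence units.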
Potency is the fitted concentration of half-maximal effect.

SMILES	Potency [1]	Potency [2]	Potency [3]	Potency [4]	Potency [5]	Potency [6]	Potency [7]	Potency [8]
CCn1cc[n+](C)c1C	inactive	inactive	inactive	inactive	inactive	inactive	inactive	inactive
O=C(O)C(Cl)(Cl)Cl	inactive	inactive	inactive	20 µM (active)	inactive	inactive and 35.6 µM (active)	inactive	inactive
Oc1ccccc1-c1ccccc1	inactive	inactive	39.9 µM (active)	39.9 µM (active) and 31.7 µM (active) and 23 µM (active)	71 µM (active) and 35.6 µM (active) and 25.8 µM (active)	23 µM (active) [middle of 4 runs]	inactive	inactive
CCCCCCCCCCCC(=O)O	inactive	inactive	inactive	79.9 µM (active) and inactive	102 µM (active)	inactive	inactive	inactive
COCC(=O)N(c1c(C)cccc1C)C(C)C(=O)OC (stereo unspecified)	inactive	inactive	inactive	41 µM (active) and 39.8 µM (active) and inactive	70.9 µM (active) and inactive	inactive	inactive	inactive
O=C(O)c1nc(Cl)ccc1Cl	inactive	inactive	inactive	inactive	inactive	inactive	inactive	inactive
CCOP(=S)(OCC)Oc1ccc2c(C)c(Cl)c(=O)oc2c1	40.4 µM (active) and 71 µM (active) and inactive	1.8 µM (active) and 633 nM (active) and inactive	5.08 µM (active) and 15.9 µM (active)	321 nM (active) and 50.2 nM (active) and 3.89 µM (active)	286 nM (active) and 63.3 nM (active) and 8.71 µM (active)	2.86 µM (active) and 4.48 µM (active) and 13.8 µM (active)	22.1 µM (active) and inactive	
Nc1ccc(-c2ccc(N)c(Cl)c2)cc1Cl	inactive	inactive	inactive	4.01 µM (active) and 3.73 µM (active) and 5.64 µM (active)	10.1 µM (active) and 11.8 µM (active) and 12.6 µM (active)	1.79 µM (active) and 1.48 µM (active) and 1.42 µM (active)	inactive	5.05 µM (active) and 6.63 µM (active) and 7.96 µM (active)
CCNc1nc(Cl)nc(NCC)n1	inactive	inactive	inactive	inactive	inactive	11.3 µM (active) and 12.6 µM (active)	inactive	inactive
O=[N+]([O-])c1ccccc1O	inactive	inactive	31.6 µM (active) and inactive	inactive	inactive		inactive	inactive
C[N+](C)(C)Cc1ccccc1	inactive	inactive	7.93 µM (active) and inactive and 20 µM (active)	31.6 µM (active) and inactive	79.6 µM (active) and inactive	inactive	inactive	inactive
CC(=O)[O][Hg][c]1ccccc1	inactive	inactive	353 nM (active) and 564 nM (active) and 1.74 µM (active)	8.86 µM (active) and 8.94 µM (active) and 17.4 µM (active)	3.96 µM (active) and 2.52 µM (active) and 4.36 µM (active)	17.7 µM (active) and 22.4 µM (active) and 27.5 µM (active)	13.7 µM (active) and 13.8 µM (active)	4.98 µM (active) and 7.96 µM (active) and 12.3 µM (active)
CC(Cl)(Cl)C(=O)O	inactive	inactive	inactive	inactive	inactive and 63.3 µM (active)	inactive	inactive	inactive
O=P1(N(CCCl)CCCl)NCCCO1 (stereo unspecified)	inactive	inactive	inactive	71.8 µM (active) and inactive	inactive	inactive	inactive	
CC[N+]1(C)CCCC1	inactive	inactive	6.3 nM (active) and inactive	inactive and 31.8 µM (active)	inactive	inactive	inactive and 21.9 µM (active)	inactive
O=C(O)C(Cl)Cl	inactive	inactive	29.1 µM (active) and inactive	inactive	inactive	inactive	inactive	inactive

SMILES	Potency [1]	Potency [2]	Potency [3]	Potency [4]	Potency [5]	Potency [6]	Potency [7]	Potency [8]
CC[n+]1ccccc1	inactive	inactive	inactive	inactive and 3.96 µM (active)	inactive and 9.94 µM (active)	inactive	inactive	inactive
CCCn1cc[n+](C)c1	inactive	inactive	80.4 µM (active) and inactive	inactive	inactive	inactive	inactive	inactive
CCCC[N+]1(C)CCCCC1	inactive	inactive	inactive	inactive	inactive	inactive	inactive	inactive
Nc1ccc(-c2ccc(N)cc2)cc1	inactive	inactive	inactive	8.83 µM (active) and 39.6 µM (active) and 35.6 µM (active)	35.2 µM (active) and 11.2 µM (active) and 25.2 µM (active)	19.8 µM (active) and 14.1 µM (active) and 25.2 µM (active)	inactive	7.87 µM (active) and 7.91 µM (active) and 17.8 µM (active)
Cc1cc(-c2ccc(N)c(C)c2)ccc1N	inactive	inactive	3.21 µM (active) [middle of 4 runs]	6.4 µM (active) [middle of 4 runs]	15.9 µM (active) [middle of 4 runs]	509 nM (active) [middle of 4 runs]	inactive	
O=C(O)CCl	inactive	inactive	inactive	inactive	inactive	inactive	inactive	inactive
CCC(=O)C(CC(C)N(C)C)(c1ccccc1)c1ccccc1 (stereo unspecified)	inactive	inactive	2.01 µM (active) and 996 nM (active) and 1.53 µM (active)	inactive	inactive	inactive	43.8 µM (active)	
CCCCCCCCCCCCOS(=O)(=O)O	inactive	inactive	inactive	78.5 µM (active) and inactive	78.5 µM (active) and 71 µM (active) and inactive	inactive	inactive	inactive
O=c1nc(O)n(Cl)c(=O)n1Cl	inactive	inactive	inactive and 1.26 µM (active)	inactive	inactive	inactive	inactive	inactive
O=c1[nH]c(=O)n(Cl)c(=O)n1Cl	inactive	inactive	inactive	56.4 µM (active) and inactive	inactive	inactive	inactive	inactive
OCCOc1ccccc1	inactive	inactive	inactive	inactive	inactive	inactive	inactive	inactive
CCC[N+]1(C)CCCCC1	inactive	inactive	inactive	inactive	inactive	inactive	inactive	inactive
CNC	inactive	inactive	inactive	inactive	inactive	inactive	inactive	inactive
CCCCCCCCCCCCCC[P+](CCCCCC)(CCCCCC)CCCCCC	20.1 µM (active) and 25.4 µM (active) and inactive	inactive	201 nM (active) and 101 nM (active) and 224 nM (active)	25.3 µM (active) and 35.9 µM (active) and 79.6 µM (active)	25.3 µM (active) and 35.9 µM (active) and 5.63 µM (active)	35.7 µM (active) and 63.8 µM (active)	552 nM (active) and 349 nM (active) and 691 nM (active)	7.13 µM (active) and 7.16 µM (active) and 3.99 µM (active)
Nc1ccc(Cl)cc1	inactive	inactive	20 µM (active) and 31.7 µM (active) and 60.8 µM (active)	39.9 µM (active) and 20.4 µM (active)	39.9 µM (active) and 32.3 µM (active)	63.3 µM (active) and 39.9 µM (active) and 57.4 µM (active)	inactive	inactive
COP(=O)(OC)OC=C(Cl)Cl	inactive	inactive	inactive	inactive	inactive	inactive and 15.4 µM (active)	inactive	inactive
